Screening results deposited in PubChem BioAssay by Broad Institute.
Tgondii IFNg: inhibitors of Toxoplasma gondii growth with IFN-gamma. Toxoplasma gondii growth in IFN-gamma-treated host cells; active compounds read low. activity change, negative = inhibition, % (test concentration not listed). actives 3.8% (n = 69,000); in the data active = activity change below about -70%, passing the limit was not always enough;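 also: host cells are HeLa cells infected with Toxoplasma gondii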
* hit, by the source's call; ! = a repeat was not active. The full list was thinned out, with hits kept by preference.

What do the screens show for `O=C(c1ccc2c(c1)CCC(=O)N2Cc1ccccc1)N1CCN(c2ccccc2F)CC1`?
Tgondii IFNg: -102*

Results for COc1ccc(Cc2ncc3c(n2)CN(C(=O)[C@@H](O)c2ccccc2)C3)cc1 ?
Tgondii IFNg: 0

Results for Cc1cc(C)nc(Nc2cccc(C3CCCN3C(=O)CCc3c[nH]c4ccccc34)n2)n1 (stereo unspecified) ?
Tgondii IFNg: 17

Results for COc1ccc(-n2c(=O)c(C(=O)NC3CCCCCC3)c(O)c3cccnc32)cc1 ?
Tgondii IFNg: 71

How did COc1ccc(-c2[nH]ncc2CN2CCN(C)CC2)cc1 do in these assays?
Tgondii IFNg: 62

How did COc1ccc(OCC(=O)N2CCC3(CC2)Nc2cc(C)ccc2-n2cccc23)cc1 do in these assays?
Tgondii IFNg: 31

How did COc1cccc(C(=O)NCCc2csc(-c3cccc(F)c3)n2)c1 do in these assays?
Tgondii IFNg: -48

How did CCOc1ccc(NC(=O)c2c(O)c3cccnc3n(-c3ccccc3)c2=O)cc1 do in these assays?
Tgondii IFNg: -20

How did Cc1noc([C@H]2CNC(=O)[C@H]3CCN(C(=O)N(C)C)CC[C@H]32)n1 do in these assays?
Tgondii IFNg: 1

Results for CC1CC(C)CN(CC(=O)Nc2ccc(C3NC(=O)c4cccnc4N3C)cc2)C1 (stereo unspecified) ?
Tgondii IFNg: -46

What do the screens show for `CSc1ccccc1NC(=O)CCC(=O)NC[C@H]1CCCC[C@H]1O`?
Tgondii IFNg: 3

Results for COc1ccccc1NC(=O)N1CCc2nc(-c3ccc(OC)c(OC)c3)sc2C1 ?
Tgondii IFNg: -20

How did CCCCCC(=O)O[C@]1(C(C)=O)CCC2C3CCC4=CC(=O)CC[C@]4(C)C3CC[C@@]21C (stereo partly specified) do in these assays?
Tgondii IFNg: -81*

What do the screens show for `CC1CCN(S(=O)(=O)c2ccc3c(ccc(=O)n3CC(=O)NCc3ccc(Cl)cc3)c2)CC1`?
Tgondii IFNg: -64

Results for COCCn1c(COc2ccc(Cl)cc2)nc2ccccc21 ?
Tgondii IFNg: 71

How did COCCCNC(=O)c1ccccc1C(=O)Nc1cc(C(F)(F)F)cc(C(F)(F)F)c1 do in these assays?
Tgondii IFNg: 37

How did N#Cc1cn(C2CCN(Cc3ccccc3)CC2)c(=O)[nH]c1=O do in these assays?
Tgondii IFNg: -16

How did CC(C)N1CCNC(=O)C1CC(=O)N(C)Cc1nc2ccccc2[nH]1 (stereo unspecified) do in these assays?
Tgondii IFNg: -1

How did COc1ccc(C(=O)NC2CCCc3c2cnn3Cc2ccccc2Cl)cc1 (stereo unspecified) do in these assays?
Tgondii IFNg: -80*

How did O=C(c1cc2cccnc2n(Cc2ccccc2)c1=O)N(Cc1ccccc1)Cc1ccccc1 do in these assays?
Tgondii IFNg: -52

Results for COc1c(C)c2c(c(O)c1C/C=C(/C)CCC(=O)O)C(=O)OC2 ?
Tgondii IFNg: -77*

Results for Cc1nc(-c2cc(S(=O)(=O)NCCCN3CCC(C)CC3)c(C)s2)sc1C ?
Tgondii IFNg: -39

Results for COc1cc(C(=O)N2CCc3c([nH]c4ccccc34)C2c2ccc(C)cc2)cc(OC)c1OC (stereo unspecified) ?
Tgondii IFNg: 265

Results for O=C(C1CCCN(C2CCN(Cc3ccc4c(c3)OCO4)CC2)C1)N1CCCC1 (stereo unspecified) ?
Tgondii IFNg: -49

Results for O=C(c1ccc(Br)cc1)N1CCc2c([nH]c3ccccc23)C1c1cccnc1 (stereo unspecified) ?
Tgondii IFNg: -86*

Results for O=C(COc1nc2ccccc2s1)N1c2ccccc2Sc2ccccc21 ?
Tgondii IFNg: 0

Results for COC(=O)c1c(NCCc2ccccc2)c2cc(F)ccc2[nH]c1=O ?
Tgondii IFNg: 7

How did O=c1[nH]c(CN2CCCC3(CCCCC3)C2)nc2c1C1(CCCCC1)Cc1ccccc1-2 do in these assays?
Tgondii IFNg: -81*

Results for CN1CC(=O)N2CCN(C(=O)COc3cccnc3)CC2C1=O (stereo unspecified) ?
Tgondii IFNg: 1

What do the screens show for `COc1ccc2c(c1)NC1(CCN(C(=O)c3ccc(Br)cc3)CC1)c1cccn1-2`?
Tgondii IFNg: 19

How did O=C(Nc1ccc(OC(F)(F)F)cc1Br)c1cnccn1 do in these assays?
Tgondii IFNg: -110*

Results for CN1CC(=O)N(c2ccsc2)CC12CCN(C(=O)Nc1ccccc1F)C2 (stereo unspecified) ?
Tgondii IFNg: -101*

Results for Nc1ccc(-c2ccc3ncc4ccc(=O)n(-c5cccc(C(F)(F)F)c5)c4c3c2)cn1 ?
Tgondii IFNg: -76*

Results for O=C(Nc1ccc(Cl)cc1)N1CCC(c2nc3ccc(Cl)cc3[nH]2)CC1 ?
Tgondii IFNg: 6

Results for Cc1noc(-c2cc(=O)n(CC(=O)NCc3ccccc3F)c3ccccc23)n1 ?
Tgondii IFNg: 3

What do the screens show for `Cc1onc(-c2ccccc2Cl)c1C(=O)Nc1sc2c(c1C#N)CCC2`?
Tgondii IFNg: 42

Results for CCn1cnc(NC(=O)N(C)Cc2cccc3ncccc23)n1 ?
Tgondii IFNg: -1

Results for Cc1ccc2c(c1)NC1(CCN(C(=O)c3ccccc3Cl)CC1)c1cccn1-2 ?
Tgondii IFNg: 0

Results for C[C@@H](NC(=O)C[C@H]1CC[C@@H]2[C@H](COc3ccc(NS(=O)(=O)c4ccc(Cl)cc4)cc3C(=O)N2C)O1)c1ccccc1 ?
Tgondii IFNg: -9

Results for CCC(=O)Nc1cccc(OCC(=O)N[C@@H]2C[C@H]3CC[C@@H]2C3)c1 ?
Tgondii IFNg: -6

Results for O=C1Cc2c([nH]c3ccc([N+](=O)[O-])cc23)-c2ccccc2N1 ?
Tgondii IFNg: -74*

Results for COc1ccc(C(=O)N2CCN(c3cccc(C(F)(F)F)c3)CC2)cc1OC ?
Tgondii IFNg: -79*

Results for CCS(=O)(=O)N1CCC2(CC1)OC(=O)C(C)=C2C(=O)NCCN1CCN(C)CC1 ?
Tgondii IFNg: 14

Results for Cc1ccc(-c2cc(C(=O)Nc3ccc4c(c3)CCC(=O)N4)c3ccccc3n2)cc1C ?
Tgondii IFNg: 9

Results for CCOCC1COCCC12CCN(C(=O)CCc1ccccc1)CC2 (stereo unspecified) ?
Tgondii IFNg: -1

What do the screens show for `CN1CC2(CCCN(CCCCOc3ccccc3)C2)OC1=O` (stereo unspecified)?
Tgondii IFNg: 0

What do the screens show for `O=c1[nH]c2cc3c(cc2cc1CNc1cccc2c1CCCC2)OCCO3`?
Tgondii IFNg: 7

Results for NC(=O)CN1CCOCCOCCN(CC(N)=O)CCOCC1 ?
Tgondii IFNg: -71*

Results for CC(C)(C)C(C)(O)C#CCN1CCOCC1 (stereo unspecified) ?
Tgondii IFNg: 12

How did CC(=O)N1CCC2O[C@H](COCC(=O)N3CCCC3)CCC21 (stereo partly specified) do in these assays?
Tgondii IFNg: 98

Results for CCN1c2cc(C)ccc2-n2cccc2C12CCN(S(=O)(=O)Cc1ccccc1)CC2 ?
Tgondii IFNg: -67
